Experimental data published in PubChem BioAssay (NCI).
This is part of a sample that, as a whole, favours compounds with a hit. Of some 83,000 tested, about 20% had one in any assay.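 Step 1: grow cells in 96-well plates. Step 2: add test compound at a single concentration. Step 3: incubate 48 h. Step 4: record percent growth.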 The source made the active and inactive calls. The calls were made as follows: active = growth percent below 10; inactive = the rest.

system: MDA-MB-468 breast; experiment: NCI-60 one-dose screen, 48 h (100 = growth as untreated, 0 = no growth, -100 = all killed); settings: 10 µM unless noted

| SMILES | growth |
| --- | --- |
| O=C1CC(c2nc3ccccc3s2)CN1C1CCCCC1 (centres undefined) | 104% (inactive) |
| Nc1cc(O)cc(O)c1 | 107% (inactive) |
| COc1ccc(CSc2nc3cc(OC)c(OC)cc3c(=O)n2-c2ccc(OC)cc2OC)cc1 | 74.3% (inactive) |
| CN1[C@@H]2CC[C@H]1/C(=C\c1ccccc1)C1=C2[C@@H](c2ccccc2)C(C#N)=C(N)O1 | 50.3% (inactive) |
| COc1cc2c(=O)n(CCCn3ccnc3)c3c4cc5c(cc4ccc3c2cc1OC)OCO5 | -37.3% (active) |
| CN(C)CCCn1c(=O)c2ccccc2c2cnc3[nH]ccc3c21 | -9.4% (active) |
| CCOCCOCCOCCOCCOCCOCCOCCOCCOCCO (tested in a mixture with another compound) | -13.5% (active) |
| Cn1c(=O)c2c(nc3n2CCN(CCc2ccc(OCCN4CCOCC4)cc2)C3)n(C)c1=O | 97.9% (inactive) |
| Cc1ccccc1C1CC(=O)c2ccccc2C1C (centres undefined) | 83% (inactive) |
